ChEMBL document CHEMBL3988442, “University of Dundee, Small-Polar-MMV Screening Library” (2021)
In all, about 48,000 compounds went through this assay and about 13,000 (27%) showed an effect of 50% or more. This is one part of the list.

These molecules were tested on Wolbachia pipientis (assay: Anti-Wolbachia Cell-Based Screen). Conditions: 5 µM.
Type: functional
Design: scale not given: in the data most compounds retested in dose-response had high values

| Compound | Percent Effect |
| --- | --- |
| O=C(O)c1cc(-c2cn[nH]c2)cc(S(=O)(=O)N2CCSCC2)c1 | -7.646% |
| Cc1nccc(NCc2cc3n(n2)CCCN(S(C)(=O)=O)C3)n1 | -4.835% |
| CC(C)N(CC(N)=O)Cc1c(Cl)ccc2cccnc12 | 35.48% |
| C1Cc2nc(CCNc3nc(C4CC4)nc4c3CCNCC4)sc2C1 | 0.8801% |
| Cc1cnccc1NCCn1ccnc1C1CCOC1 (stereo not given) | -4.825% |
| COCC(=O)N1CCOCC2(CCN(Cc3cccs3)C2)C1.O=C(O)C(F)(F)F (stereo not given) | 92.34% |
| Cc1nncn1CCNC(=O)C1SCCc2sccc21 (stereo not given) | 0.3971% |
| Cc1cc(CN2CCN(C(=O)C3CCC3)[C@@H]3CS(=O)(=O)C[C@@H]32)ccc1F | -7.739% |
| COc1ccccc1-c1ccccc1CC1(C(=O)O)CCNCC1 | 100.9% |
| COc1ccnc(N2C[C@@H](NS(=O)(=O)N(C)C)[C@H](C(C)C)C2)n1 | 1.494% |
| O=C(COC1CCCCC1)Nc1ccn(CCc2ccncc2)n1 | -1.367% |
| O=C(CN(Cc1cccs1)c1ccc(F)cc1)NC1CCOCC1 | -0.05044% |
| CCOCC1CC2(CCN(C(=O)c3ccccn3)CC2)CO1.O=C(O)C(F)(F)F (stereo not given) | -17.18% |
| O=C(Nc1ccccc1)C1CN(Cc2ccsc2)CC12CCOCC2.O=C(O)C(F)(F)F (stereo not given) | 4.234% |
| COCC1CN(S(=O)(=O)N(C)C)Cc2cnn(CC3CCCC3)c21.O=C(O)C(F)(F)F (stereo not given) | -5.811% |
| Cc1cnc(N2CCCn3c(nnc3Cn3cccn3)C2)nc1 | -6.744% |
| CN(CCO)C[C@@H]1CN(Cc2ccccc2C#N)C[C@@H]1CO | 5.341% |
| COCC(=O)N1CCN(Cc2cccnc2)c2ncccc2C1.O=C(O)C(F)(F)F.O=C(O)C(F)(F)F | 107.3% |
| Cc1ccc(N2CCN(CC3CC3)C3(CCN(C(C)C)CC3)C2=O)cn1.O=C(O)C(F)(F)F | -1.753% |
| COc1cc(NC(=O)c2ccccc2F)c(C(=O)N(C)C)cc1OC | -7.835% |
| CNC(=O)CN1CCOCC2(CCCN(CCc3ccccc3)C2)C1.O=C(O)C(F)(F)F.O=C(O)C(F)(F)F (stereo not given) | 95.77% |
| CC1(C)CNC(=O)c2nc(CCN3CCOCC3)[nH]c2C1 | -31.15% |
| O=C(c1ccnnc1)N1CC[C@H]2[C@H]1CCN2S(=O)(=O)C1CC1 | -8.086% |
| CC(C)S(=O)(=O)C(C)C(=O)NCc1cccc(N2CCCCC2=O)c1 (stereo not given) | 12.9% |
| CCC(CNC(=O)NCc1cc[nH]n1)N1CCCC1 (stereo not given) | 2.082% |
| CSCCC(=O)N(C/C=C/c1ccccc1)CCO | -21.61% |
| Cc1nc[nH]c1CN(Cc1ccccc1F)C1CC(C)(C)NC(C)(C)C1.O=C(O)CC(O)(CC(=O)O)C(=O)O | 111.6% |

| Compound | Percent Effect |
| --- | --- |
| c1cnn(CCNCc2csc(-c3ccsc3)n2)c1 | 8.023% |
| Cc1cc(C(=O)NCCN2CCCC(C)C2)nn1C(C)(C)C (stereo not given) | 95.43% |
| O=C(c1ccoc1)N1CCC2(C1)CN(c1nccs1)C2 | -3.02% |
| CC(C)(C)C(=O)N1CCC(n2nc(-c3ccco3)ccc2=O)CC1 | 101.2% |
| Cc1ccc(CN2CCC3(CC2)CCN(Cc2ccco2)CC3)cc1.O=C(O)C(F)(F)F.O=C(O)C(F)(F)F | 0.5302% |
| Cc1ccc(C(NC(=O)CN2CCc3c(ncn3C)C2)C2CC2)cc1 (stereo not given) | 0.6431% |
| COC(=O)N1CCCCC1C(=O)N(C)Cc1cc(-c2cccnc2)no1 (stereo not given) | -13.17% |
| CCOc1ccnc(NCCc2nc(C)cc(=O)[nH]2)n1 | 25.33% |
| CC1(C(=O)N2CCOCC2)CN(Cc2ccccn2)CCO1 (stereo not given) | -10.18% |
| CCn1c(CN(C)CC(F)(F)F)nc2c(F)cccc21 | -13.63% |
| CNC(=O)c1ccc(C2CN(C(=O)c3cnn(C)c3)CCO2)nc1 (stereo not given) | 109.7% |
| CCOc1nnc(CN2CCC(c3nc4ccccc4[nH]3)CC2)s1 | -10.51% |
| CC1CCN(C(=O)c2cn(-c3ccc(C(F)(F)F)cn3)nn2)CC1 | -7.014% |
| CCN1CC2(CCCCN2C(=O)C2CCCCC2)CC1=O (stereo not given) | -14.04% |
| Cc1occc1C(=O)NCCOc1ccc(C(F)(F)F)cn1 | -9.163% |
| Cc1cccc(CC(=O)N2CCCCC2CN)c1.Cl (stereo not given) | -0.4794% |
| CNS(=O)(=O)c1ccc(CNC(=O)NCC2CCCO2)cc1 (stereo not given) | -4.659% |
| CCc1cnc(CN(C(C)=O)C2CCN(CC(=O)N3CCCC3)C2)o1 (stereo not given) | 113.8% |
| COc1ccc(F)cc1C(C)NC(=O)Nc1nncs1 (stereo not given) | 5.791% |
| O=C1CCC(C(=O)NCc2nn(-c3ccccc3)c3c2CCC3)CN1 (stereo not given) | 1.199% |
| O=C1N(CC2CCCCC2)CCCC1(O)CN1CCc2[nH]ncc2C1 (stereo not given) | -9.247% |
| O=C(NCC1CC1)C1CN(Cc2ccncc2)Cc2ccnn2C1.O=C(O)C(F)(F)F.O=C(O)C(F)(F)F.O=C(O)C(F)(F)F (stereo not given) | 99.23% |
| CCN(Cc1nc(COC)no1)Cc1cccnc1NC | -1.287% |
| Cc1ccc(NC2CCN(C(=O)c3cccn3C)CC2)nn1 | 4.199% |
| Cc1nc(C)c(-c2ccn(CC(=O)Nc3cnn(C)n3)n2)s1 | -4.351% |
| COC(=O)CN1Cc2cc3c(cc2NCCC1=O)OCO3 | 87.85% |
| CCNC(=O)C(C)Oc1ccc(N(C)S(C)(=O)=O)cc1 (stereo not given) | 35.45% |

| Compound | Percent Effect |
| --- | --- |
| O=C(c1cc(Cl)c2c(c1)OCCO2)N1CCCC(n2cncn2)C1 (stereo not given) | -4.605% |
| COCCn1cncc1CN1CCCC(C)(c2ccccc2)C1 (stereo not given) | -12.89% |
| CCC(=O)N1CCN(c2cc(N(C)C)cnn2)CC1 | 6.449% |
| CO[C@H]1CN(S(=O)(=O)c2cn(C)cn2)[C@@H]2CCCO[C@H]12 | -0.7123% |
| COc1ccccc1-c1cc(NC(=O)CCS(=O)(=O)C2CCCC2)[nH]n1 | 7.035% |
| C=C(C)CN(CC)Cc1nc(C2CC2)no1 | 1.764% |
| COC(=O)CC1CCCCN1CC(=O)NCCc1ccc(F)cc1 (stereo not given) | 106.1% |
| Cc1noc(Cl)c1CCC(=O)N1CCN(c2ncccn2)CC1 | 8.959% |
| Cc1nc(Nc2ncccn2)cc(C2CCCN2C2CCOCC2)n1 (stereo not given) | -10.06% |
| Cc1n[nH]c(C2CN(C(=O)c3cc(C4CC4)on3)CCO2)n1 (stereo not given) | 119.9% |
| COc1ccccc1OCCC(=O)N1CCCC1Cn1cc(C)cn1 (stereo not given) | -7.788% |
| Cc1cc(C2CCCN(C(=O)CCc3cscn3)C2)n[nH]1 (stereo not given) | 93.55% |
| CS(=O)(=O)CCCNC(=O)NC1CC(c2cccc(Cl)c2)C1 (stereo not given) | -3.705% |
| O=C(Nc1nc(-c2ccccc2)ns1)N1CCN(C(=O)C2CC2)CC1 | -11.4% |
| COc1ccccc1-n1nc(C(C)C)nc1Cc1nnc(N)s1 | 123.2% |
| COc1ccc(NC(=O)CSC(F)(F)F)cn1 | 1.311% |
| Cn1c(CCNC(=O)CC[C@@H]2CCCN3CCCC[C@H]23)n[nH]c1=O | -0.3828% |
| C=C1C(C)(C)[C@H]2CC[C@]1(C(=O)N1CCC(n3cc(CCO)nn3)CC1)C2 | 95.18% |
| COc1ncccc1NC(=O)N1CCC(CN2CCOCC2)CC1 | 40.61% |
| CNC(=O)[C@@H](c1ccccc1OC)N1CCC[C@H]1C(=O)NCCN(C)C.Cl.Cl | -2.091% |
| COc1ccc(N2CCNC(C(N)=O)C2)cc1 (stereo not given) | 90.5% |
| CC(C)N(Cc1c[nH]nc1-c1ccc2c(c1)OCO2)Cc1nccn1C | -1.902% |
| O=C(Nc1cccnc1)C1Cc2nc(-c3ccsc3)sc2N1CC1CC1.O=C(O)C(F)(F)F (stereo not given) | 52.78% |
| O=C(Nc1ccc(F)cc1)C1CCN(Cc2noc(C3CC3)n2)CC1 | -24.67% |
| CN(CC(=O)N1CCCC1c1ccccn1)Cc1ccccc1 (stereo not given) | -5.131% |
| COc1ccccc1CN1CC(OC)CN(C(=O)OCC(C)C)CC1=O (stereo not given) | 116.7% |
| Cl.O=C(c1cccc(F)c1)N1CCCC1c1ncc2c(n1)CCNC2 (stereo not given) | 105.4% |

| Compound | Percent Effect |
| --- | --- |
| CC(C)NC(=O)COc1nc(C(C)(C)C)no1 | -1.58% |
| Cc1nn(CN(CC(C)C)C2CC2)c(=O)c2noc(C)c12 | -9.201% |
| Cn1c(CN2CCCCC2)nnc1C1CCCN(C(=O)CCC(N)=O)C1 (stereo not given) | 11.64% |
| Cc1cc(NCCSc2nccn2C)n2nc(C)c(C)c2n1 | 108.3% |
| OCCNc1nccc(-c2c[nH]nc2-c2ccco2)n1 | 131.5% |
| Cc1ccc2cc(C3(O)CCN(C(=O)[C@@H]4CCCCN4)CC3)ccc2n1 | -9.232% |
| Cc1nc2c(c(N(C)CC3Cc4ccccc4CN3C)n1)CCNCC2 (stereo not given) | -8.073% |
| Cc1ccnc(N2CCCC(c3noc(C(C)C)n3)C2)n1 (stereo not given) | 19.69% |
| CN1CCC(Cc2cc(Nc3ccccn3)ncn2)CC1 | 68.08% |
| Cc1nc(NCc2nncn2C2CC2)c2c(CC(C)C)csc2n1 | 109.7% |
| CC(N(C)Cc1nc2c(cnn2C)c(=O)[nH]1)C(C)(C)C (stereo not given) | 1.899% |
| O=C(O)C(F)(F)F.O=C(c1ccccc1F)N1CCCn2c(CN3CCCCC3)nnc2C1 | 18.71% |
| Cc1ccc(C(=O)N2C[C@@H]3CCCO[C@@H]3[C@H](N3CCOCC3)C2)cn1.O=C(O)C(F)(F)F.O=C(O)C(F)(F)F | -9.984% |
| CCOC(=O)CNC(=O)N1CCCC(CNC(=O)c2ccco2)C1 (stereo not given) | -9.65% |
| Cc1nc2c(s1)C(N(C)C(=O)NCCCC(C)(C)CO)CCC2 (stereo not given) | -8.844% |
| Cc1nccc(NCc2cncc3c2CCN(S(C)(=O)=O)C3)n1.Cl | 65.34% |
| CNC(=O)CNC(=O)Nc1ccc(Br)c(F)c1 | -1.14% |
| O[C@@H]1CN(c2nc3ccccc3o2)CC[C@H]1c1ccc2c(c1)OCO2 | 107.9% |
| O=C(Nc1cnn(Cc2ccc(Cl)cc2)c1)N[C@@H]1C=C[C@H](CO)C1 | -9.454% |
| Fc1cccc(-c2nc(CN3CCCCC3Cn3cncn3)co2)c1 (stereo not given) | -6.024% |
| Cc1cc(NC(=O)NCC(CC(C)C)N2CCOCC2)n(C)n1 (stereo not given) | 103.9% |
| Cc1cccc(NC(=O)C2CCCN2C(=O)c2ccco2)c1C (stereo not given) | -37.39% |
| CC(C)(C)c1ccc(C2(C(=O)NCCS(N)(=O)=O)CC2)cc1 | -15.99% |
| O=C(CCc1cc(Cl)no1)N1CCCCC1CCn1ccnc1 (stereo not given) | -6.627% |
